Screening data as filed in PubChem BioAssay.
Sampled rows, rich in hits. Any-hit rate of the full collection: about 4.7%.
TRHR agonist – agonists of human TRH receptor; P34981; TRHR cells, calcium flux fluo-8, FDSS agonist mode; activation, % at 2 µM; 360,000 tested, 0.18% active; AID 493084
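Fluo-8-loaded TRHR cells; 10 s baseline, compound added, kinetic Ca2+ fluorescence read 1/s, agonist mode.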
TRHR enhancer – allosterically enhances the human TRH receptor. 360,000 tested, 0.66% active. enhancement, % at 2 µM. TRHR cells, fluo-8 calcium fluorescence, EC20 TRH enhancement. P34981; in the data active = enhancement above about 30%
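Enhancer read-out: after compound pinning and an initial kinetic agonist-mode read, an EC20 of TRH (10 nM final) was injected and fluo-8 calcium signal (Ex 480/Em 530) followed at 1 s/cycle for 100 cycles in TRHR-expressing cells.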
D1 ag – agonists of human D1 dopamine receptor; activation, % at 2 µM; P21728; HEK293 T-REx D1 cells, calcium flux, agonist mode; 360,000 tested, 1% active
Target sequence (P21728 whole entry, looked up): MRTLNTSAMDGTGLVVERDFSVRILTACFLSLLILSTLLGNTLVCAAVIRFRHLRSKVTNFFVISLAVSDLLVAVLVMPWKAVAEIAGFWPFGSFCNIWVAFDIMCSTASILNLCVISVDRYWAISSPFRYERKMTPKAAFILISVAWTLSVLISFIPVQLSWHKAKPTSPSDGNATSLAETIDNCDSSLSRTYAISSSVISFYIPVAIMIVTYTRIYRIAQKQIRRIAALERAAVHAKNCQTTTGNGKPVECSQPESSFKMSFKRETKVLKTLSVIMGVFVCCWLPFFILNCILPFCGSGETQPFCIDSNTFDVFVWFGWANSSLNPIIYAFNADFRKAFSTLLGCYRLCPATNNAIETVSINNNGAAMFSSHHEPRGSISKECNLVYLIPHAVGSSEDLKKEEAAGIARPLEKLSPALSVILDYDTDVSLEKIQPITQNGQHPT
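Tetracycline-induced HEK293 TREx D1 cells, force-coupled to calcium signalling, were dye-loaded with a no-wash calcium kit. Compound was pin-added after a 10 s baseline. Fluorescence was read kinetically at 1 cycle/s for 180 s, with calcium rises flagged as agonism.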
D1 PAM – potentiators of human D1 dopamine receptor | HEK293 TREx D1 cells, calcium flux, dopamine EC20 potentiation | potentiation, % at 10 µM | 360,000 tested, 0.036% active; in the data active = potentiation above about 30%
D1 antag – human D1 dopamine receptor antagonism. 360,000 tested, 3.2% active. HEK293 TREx D1 cells, calcium flux, dopamine EC80; active compounds read low. activity change, negative = inhibition, % at 10 µM. AID 504652. P21728; in the data active = activity change below about -30%
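Using tetracycline-induced force-coupled D1 Hek293 cells and a calcium dye, signals were followed for 180 s after compound, then for 180 s after EC80 dopamine, to detect inhibitors.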
Numbers stand for hits; 0 = inactive; - = not tested or not shown; ! = repeats disagree. Rule as the data show it, unless noted: active = activation above about 30%; inactive = the rest.

SMILES	TRHR agonist	TRHR enhancer	D1 ag	D1 PAM	D1 antag
COc1ccc(-n2c(O)c(/C=C/C=Nc3ccccc3)c(=O)[nH]c2=O)cc1	0	0	91	0	0
COc1ccc(OCC(=O)N2CCN(Cc3ccc(SC)cc3)CC2)cc1	0	0	0	0	-38!
COc1ccccc1N1CCN(CCc2ccccc2)CC1	0	0	0	0	-46.9
CC(=O)c1cn(Cc2ccccc2F)c2ccccc12	0	0	0	0	-55.4
NC(=O)c1ccsc1NC(=O)COC(=O)Cc1ccccc1	0	0	0	0	-32
O=C(COc1ccccc1[N+](=O)[O-])N1CCN(CCc2ccccn2)CC1	0	0	0	0	0
Cc1ccccc1-n1nc(C)c2c1NC(=O)CSC2c1ccc(N(C)C)cc1 (stereo unspecified)	0	0	0	0	0
Cc1oc(-c2ccc(Cl)cc2)nc1CN1C(=O)CN=C(c2ccccc2)c2cc(Cl)ccc21	0	0	0	0	0
CCCC1=Nc2cc(C(=O)NCCCN(CC)CC)ccc2Sc2ccccc21	0	0	0	0	0
CCN1C(=O)NC(=O)/C(=C\c2cn(CC(=O)N3CCCCC3C)c3ccccc23)C1=O (stereo unspecified)	0	0	0	0	-30
Cc1ccc(Cn2nc(C)c(C=O)c2Cl)cc1	0	0	0	0	-36
CCSc1nnc(NC(=O)c2cccn(Cc3ccccc3Cl)c2=O)s1	0	0	0	0	0
C=CCn1c(O)c(/C=C/C=Nc2ccccc2)c(=O)[nH]c1=O	0	0	0	0	0
Cc1ccc(-n2c(O)c(C=NC3CCCCC3N)c(=O)[nH]c2=O)cc1C (stereo unspecified)	0	0	0	0	0
COC(=O)C1=C(c2cccc(OCc3ccccc3)c2)C[C@@H]2CC[C@H]1N2C(=O)NCc1ccc(OC)cc1	0	0	0	41	0
CCN(CC)c1ccc(C=C2C(=O)N(C)C(=S)N(C)C2=O)o1	0	0	50.2	0	0
CCC(=Nc1ccc2c(c1)CCC2)c1c(O)n(-c2ccc(OC)cc2)c(=O)[nH]c1=O	0	0	0	0	0
CCN(CC)P(=O)(c1nccn1C)N(CC)CC	0	0	0	0	-37
CCOc1ccc(CN(CCc2ccc3c(c2)OCO3)Cc2cccc(C)c2)cc1	0	0	0	0	0
Cc1ccc(NC(=O)CN2C(=O)CN=C(c3ccccc3)c3ccccc32)c(C)c1	0	0	0	0	0
O=C(COc1ccc(Br)cc1)Nc1ccc(Cl)cc1C(=O)c1ccccc1	0	0	0	0	0
O=C(Nc1ccon1)c1cccn(Cc2cccc([N+](=O)[O-])c2)c1=O	0	0	0	0	-
Cc1ccc(OCC(=O)Nc2ccc(Cl)cc2C(=O)c2ccccc2)c(Br)c1	0	0	0	0	0
CCCCc1nc2ccccc2c(=O)n1-c1cccc(OC)c1	0	0	0	0	0
C[C@H]1CC[C@@H]2[C@@H](C)[C@H]3[C@H](C[C@H]4[C@@H]5CC=C6C[C@@H](O[C@@H]7O[C@H](CO)[C@H](O)[C@H](O[C@@H]8O[C@H](CO)[C@@H](O)[C@H](O)[C@H]8O)[C@H]7O[C@@H]7O[C@@H](C)[C@H](O)[C@@H](O)[C@H]7O)CC[C@]6(C)[C@H]5CC[C@]34C)N2C1	0	0	96	0	0
SMILES	TRHR agonist	TRHR enhancer	D1 ag	D1 PAM	D1 antag
Cc1ccc(S(=O)(=O)N(c2cc(Cl)c(O)c(Cl)c2)P(=O)(OC(C)C)OC(C)C)cc1	0	0	0	0	-33
Nc1c(C(=O)Nc2ccc(Cl)c(C(F)(F)F)c2)sc2nc3c(cc12)N1CCC3CC1	0	0	0	0	0
CCOC(=O)C1(CCOc2ccccc2)CCN(Cc2ccccc2OC)CC1	0	0	0	0	0
Fc1ccc(NC2=NCCS2)cc1Cl	0	0	0	0	0
Cc1cccc(OCC(=O)N2CCN(Cc3cc(=O)n4nc(-c5ccccc5Cl)sc4n3)CC2)c1	0	0	0	0	0
CN1C[C@H](CNC(=O)OCc2ccccc2)C[C@@H]2c3cccc4c3c(cn4C)C[C@H]21	0	0	37	0	-87
CCOc1ccccc1CN(CCc1ccc2c(c1)OCO2)Cc1ccc(CC)cc1	0	0	0	0	0
CCN(CC)C(=O)N[C@H]1C[C@@H]2c3cccc4[nH]cc(c34)C[C@H]2N(C)C1	0	0	0	0	-89
COCCNC(=O)Cn1cc(/C=C2\C(=O)NC(=O)N(c3ccccc3F)C2=O)c2ccccc21	0	0	0	0	0
NCCc1ccc(S(N)(=O)=O)cc1	0	40	0	0	0
Cc1ccc2c(c1)[C@@H]1CN(C)CC[C@@H]1N2C(=O)Nc1cccc(C(F)(F)F)c1	0	0	0	0	-52
CCOC(=O)C(O)(c1ccc(NC(=O)Oc2ccccc2)cc1)C(F)(F)F (stereo unspecified)	0	0	0	0	0
CN(CCc1ccccc1)Cc1c[nH]c2ccccc12	0	0	0	0	-66.5
Cc1ccc(C(=O)N[C@@H](C)CN2C3=NC[C@H](Cc4ccccc4)N3C[C@H]2Cc2ccc(O)cc2)cc1Br	0	0	0	0	-65
Cc1ccc2c(=O)n(-c3cccc(Cl)c3)c(=O)[nH]c2c1	0	0	0	0	0
CC(=O)c1ccc(NC(=O)N2C[C@H]3C[C@@H](C2)c2cccc(=O)n2C3)cc1	0	0	0	0	0
CC1CN=C(Nc2ccc(F)c(Cl)c2)S1 (stereo unspecified)	0	0	0	0	-33
O=[N+]([O-])c1ccc(N2CCOCC2)c2ccncc12	0	0	0	0	0
COCCCNC(=O)Cn1cc(/C=C2\C(=O)NC(=O)N(c3ccccc3F)C2=O)c2ccccc21	0	0	32	0	0
CCOC(=O)C(O)(c1ccc(NC(=S)NC(=O)c2ccc(Cl)cc2Cl)cc1)C(F)(F)F (stereo unspecified)	0	0	44	0	0
CN1CCN(Cc2ccccc2Sc2ccccc2)CC1	0	0	53	0	0
CC(C)(C)c1ccc(C(=O)Nc2ccc(Cl)cc2C(=O)c2ccccc2)cc1	0	0	0	0	0
O=C1NC(=S)N(Cc2ccco2)C(=O)/C1=C\c1cccs1	0	50.9	0	0	0
Cc1ccc2c(c1)C1CN(C)CCC1N2C(=O)CCCN1C(=O)c2cccc3cccc(c23)C1=O (stereo unspecified)	0	0	0	0	-49
COC(=O)C1=C(c2ccccc2OCc2ccccc2)C[C@@H]2CC[C@H]1N2C(=O)NCCOc1ccccc1	0	0	0	0	-31
CCC(=NCCOc1ccc(Cl)cc1)c1c(O)n(C)c(=O)n(C)c1=O	0	0	0	0	-41.8
CCNCC(O)c1cccc(O)c1 (stereo unspecified)	0	0	0	0	0
